Reference: PubChem BioAssay (NCI)
Compounds without any hit were thinned out: in the full panel of roughly 83,000, 20% have a hit.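 Testing used 96-well plates and a 48-hour single-concentration exposure. Example: -40 means 40% of the starting cells died.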 Activity calls are given as the source filed them. Rule for the calls: active = growth percent below 10; inactive = the rest.

Tests used:
Assay in all cases: NCI-60 one-dose screen, 48 h (100 = growth as untreated, 0 = no growth, -100 = all killed)
Conditions in all cases: 10 µM unless noted
T-47D breast = tested on: T-47D breast
MDA-MB-435 melanoma = tested on: MDA-MB-435 melanoma
SW-620 colon = tested on: SW-620 colon
MCF7 breast = tested on: MCF7 breast
HCT-116 colon = tested on: HCT-116 colon
HCC-2998 colon = tested on: HCC-2998 colon
KM12 colon = tested on: KM12 colon
BT-549 breast = tested on: BT-549 breast

Measured: growth

O=C1CNCCN1
inactive: T-47D breast 110% | MDA-MB-435 melanoma 107% | SW-620 colon 104% | MCF7 breast 89.3% | HCT-116 colon 101% | HCC-2998 colon 111% | KM12 colon 110%

c1ccc(C2Cc3ccccc3C2=NC2CCCCC2)cc1 (stereo not drawn)
inactive: T-47D breast 93.5% | BT-549 breast 88.3% | SW-620 colon 119% | MCF7 breast 86.1% | HCT-116 colon 96.9% | HCC-2998 colon 108% | KM12 colon 112%

OCC12CCCC(CO)(COC1)C2O (stereo not drawn)
inactive: T-47D breast 101% | BT-549 breast 105% | SW-620 colon 97.1% | MCF7 breast 106% | HCT-116 colon 100% | HCC-2998 colon 100% | KM12 colon 107%

O=[N+]([O-])c1cccc(/C=N\Nc2ccccc2)c1
inactive: T-47D breast 55.8% | MDA-MB-435 melanoma 53.8% | SW-620 colon 71.3% | MCF7 breast 64.5% | HCT-116 colon 58.3% | HCC-2998 colon 83.8% | KM12 colon 38.8%

COc1ccc(-c2nc(SCC(=O)Nc3ccc(C(C)=O)cc3)[nH]c(=O)c2C#N)cc1
inactive: T-47D breast 89.4% | MDA-MB-435 melanoma 111% | SW-620 colon 112% | MCF7 breast 97.5% | HCT-116 colon 76.3% | HCC-2998 colon 105% | KM12 colon 101%

Nc1nc2c3ccncc3cc(-c3cccc(Cl)c3)c2c2cnccc12
inactive: T-47D breast 32% | MDA-MB-435 melanoma 66.8% | SW-620 colon 36.5% | MCF7 breast 33.4% | HCC-2998 colon 74.9% | KM12 colon 46.2%
active: HCT-116 colon 5.95%

O=C(O)c1cccc2c1Cc1cc([N+](=O)[O-])ccc1-2
inactive: T-47D breast 106% | MDA-MB-435 melanoma 108% | SW-620 colon 103% | MCF7 breast 102% | HCT-116 colon 97.5% | HCC-2998 colon 101% | KM12 colon 109%

COC(=O)CCCCCn1c2ccccc2c2c3c(c4c5ccccc5[nH]c4c21)C(=O)N(O)C3=O
inactive: T-47D breast 21.6% | MDA-MB-435 melanoma 71.2% | SW-620 colon 48.7% | MCF7 breast 13.1% | HCT-116 colon 28.4% | HCC-2998 colon 55.4% | KM12 colon 46.5%

COc1cccc(-c2nn(-c3ccccc3)cc2-c2ccnc(NCCCO)c2)c1
active: MDA-MB-435 melanoma -15.5%
inactive: T-47D breast 26.7% | MCF7 breast 29.5% | HCT-116 colon 22.9% | HCC-2998 colon 65.5% | KM12 colon 34.1%

Cc1c(C)c2c(c(C)c1NC(=O)CCCCCCC(=O)O)CCC(C)(CCCC(C)CCCC(C)CCCC(C)C)O2 (stereo not drawn)
inactive: T-47D breast 89.7% | MDA-MB-435 melanoma 95% | SW-620 colon 80.4% | MCF7 breast 43.5% | HCC-2998 colon 98.2% | KM12 colon 30.7%

COc1c(N)c2c(c([N+](=O)[O-])c1OC)C(=O)OC2
inactive: T-47D breast 101% | MDA-MB-435 melanoma 106% | SW-620 colon 106% | MCF7 breast 100% | HCT-116 colon 102% | HCC-2998 colon 105% | KM12 colon 107%

CNC(=O)c1cc(Oc2ccc3nc(NC(=O)Nc4ccc(Cl)cc4)sc3c2)ccn1
inactive: T-47D breast 44% | MDA-MB-435 melanoma 64.1% | SW-620 colon 101% | MCF7 breast 69.5% | HCT-116 colon 47.3% | HCC-2998 colon 86.5% | KM12 colon 70%

Nc1nc(Br)nc2c1ncn2C1CC(O)C(CO)O1 (stereo not drawn)
inactive: T-47D breast 70.1% | MDA-MB-435 melanoma 56.5% | SW-620 colon 60.1% | MCF7 breast 28.4% | HCT-116 colon 37.9% | HCC-2998 colon 58.9% | KM12 colon 78.6%

O=C1CCCC=CC[C@H]2C=C(Cl)C(=O)C2=CC[C@H](CCCCC(F)(F)F)OC(=O)CCCC=CC[C@H]2C=C(Cl)C(=O)C2=CC[C@H](CCCCC(F)(F)F)OC(=O)CCCC=CC[C@H]2C=C(Cl)C(=O)C2=CC[C@H](CCCCC(F)(F)F)O1
inactive: T-47D breast 71.2% [6.25 µM] | MDA-MB-435 melanoma 30.6% [6.25 µM] | SW-620 colon 17.3% [6.25 µM] | MCF7 breast 30.5% [6.25 µM] | HCC-2998 colon 98.5% [6.25 µM] | KM12 colon 94.3% [6.25 µM]
active: HCT-116 colon 7.18% [6.25 µM]

COC(=O)[C@@H]1[C@H]2C[C@H]3c4[nH]c5cc(OC)ccc5c4CCN3C[C@@H]2C[C@H](OC(=O)/C=C/c2ccnc(OC)c2)[C@H]1OC
inactive: T-47D breast 67.1% | MDA-MB-435 melanoma 97.5% | SW-620 colon 98.3% | MCF7 breast 72.6% | HCT-116 colon 73.4% | HCC-2998 colon 105% | KM12 colon 98.8%

CC(=O)O[C@H]1CC[C@]2(C)[C@H]3CC=C4[C@@H]5[C@H](C)[C@@H](C)CC[C@]5(C(=O)NCCNCCNCCN)CC[C@@]4(C)[C@]3(C)CC[C@H]2C1(C)C
inactive: T-47D breast 63.8% | MDA-MB-435 melanoma 83% | SW-620 colon 87.3% | MCF7 breast 58.1% | HCT-116 colon 62.3% | HCC-2998 colon 80% | KM12 colon 86.2%

C#Cc1cccc(NC(=O)C2CCCN(C(=O)CCl)C2)c1 (stereo not drawn)
inactive: T-47D breast 84.2% [8.25 µM] | MDA-MB-435 melanoma 43.8% [8.25 µM] | SW-620 colon 20.5% [8.25 µM] | MCF7 breast 59.1% [8.25 µM] | HCT-116 colon 13% [8.25 µM] | HCC-2998 colon 97.2% [8.25 µM] | KM12 colon 94.7% [8.25 µM]

Nc1c(Cl)cc(N=Nc2ccccc2)cc1Cl
inactive: T-47D breast 49.6% | MDA-MB-435 melanoma 105% | SW-620 colon 88.8% | MCF7 breast 19.7% | HCC-2998 colon 87.1% | KM12 colon 85.7%

O=[N+]([O-])c1ccc(/C=N\Nc2ccccc2)cc1
inactive: T-47D breast 72.2% | MDA-MB-435 melanoma 68.9% | SW-620 colon 79.9% | MCF7 breast 75.1% | HCC-2998 colon 96.6% | KM12 colon 36.1%

O=C(N/N=C\c1c(O)ccc2ccccc12)C1CC1
inactive: T-47D breast 53.6% | MDA-MB-435 melanoma 64.9% | MCF7 breast 31.1% | HCT-116 colon 13.1% | HCC-2998 colon 101% | KM12 colon 51.6%

COc1cc(-c2cc(-c3nc4ccccc4[nH]3)[nH]n2)cc(OC)c1OC
inactive: SW-620 colon 59.4% | MCF7 breast 44.2% | HCT-116 colon 38.7% | HCC-2998 colon 71.4% | KM12 colon 27%
active: T-47D breast 6.65%

Clc1ccc2[nH]cc(-c3nc(-c4c[nH]c5ncccc45)cs3)c2c1
inactive: T-47D breast 47.8% | MDA-MB-435 melanoma 49.4% | SW-620 colon 18.1% | MCF7 breast 35% | HCT-116 colon 23.7% | HCC-2998 colon 69.3% | KM12 colon 23.3%

Cc1ccnc2c(OCc3ccccc3)cccc12
inactive: T-47D breast 72.8% | MDA-MB-435 melanoma 90.2% | SW-620 colon 92% | MCF7 breast 38.3% | HCC-2998 colon 86.6% | KM12 colon 82.8%

COc1cccc(-c2nn(-c3ccccc3)cc2-c2ccnc(NCCCNS(=O)(=O)c3ccc(C(F)(F)F)cc3)c2)c1
active: T-47D breast -2.76%
inactive: MDA-MB-435 melanoma 27.1% | SW-620 colon 47.7% | MCF7 breast 16.9% | HCT-116 colon 22.9% | HCC-2998 colon 20% | KM12 colon 23.8%

Clc1ccccc1-c1nc(Nc2nc3ccccc3s2)nc(C(Cl)(Cl)Cl)n1
inactive: T-47D breast 38.7% | MDA-MB-435 melanoma 49% | SW-620 colon 39.5% | MCF7 breast 32.6% | HCT-116 colon 19.1% | HCC-2998 colon 54.1% | KM12 colon 31.3%
